This is a sample that favours compounds with a hit; in the whole collection about 8.3% have one here.
SW480 rereplic: DNA re-replication induction in SW480 cells. SW480 DNA re-replication, Hoechst DNA content imaging, 48 h. Potency, µM (doses to about 46.1 µM), for inactives: top-dose re-replication activation, hits mostly activators. 1.8% of 340,000 active; note: potency is the fitted concentration of half-maximal effect; % of control where 0% means no effect; nearly all actives have a fitted effect of over 55% in size
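250 cells/well; 23 nL cpd via pin tool; 48 hr, 37 C, 5% CO2; Hoechst 40 min; imager read of total nuclear intensity, ex 405/em 500-530 nm.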
RORgamma inh: inhibitors of mouse ROR gamma transcriptional activity; 5.4% of 310,000 active; Potency, µM (top dose mostly 53.6 µM), without a hit: at the highest dose activity change, negative = inhibition, usual class: inhibitors; Drosophila S2 Gal4-RORgamma UAS-luciferase reporter, 20 h; P51450; note: potency is the fitted concentration of half-maximal effect; % is set by controls: 0 for no effect and ±100 for the full control effect; nearly all actives have a fitted effect of over 60% in size
Target sequence (P51450 whole entry, looked up, the tested form may be a part): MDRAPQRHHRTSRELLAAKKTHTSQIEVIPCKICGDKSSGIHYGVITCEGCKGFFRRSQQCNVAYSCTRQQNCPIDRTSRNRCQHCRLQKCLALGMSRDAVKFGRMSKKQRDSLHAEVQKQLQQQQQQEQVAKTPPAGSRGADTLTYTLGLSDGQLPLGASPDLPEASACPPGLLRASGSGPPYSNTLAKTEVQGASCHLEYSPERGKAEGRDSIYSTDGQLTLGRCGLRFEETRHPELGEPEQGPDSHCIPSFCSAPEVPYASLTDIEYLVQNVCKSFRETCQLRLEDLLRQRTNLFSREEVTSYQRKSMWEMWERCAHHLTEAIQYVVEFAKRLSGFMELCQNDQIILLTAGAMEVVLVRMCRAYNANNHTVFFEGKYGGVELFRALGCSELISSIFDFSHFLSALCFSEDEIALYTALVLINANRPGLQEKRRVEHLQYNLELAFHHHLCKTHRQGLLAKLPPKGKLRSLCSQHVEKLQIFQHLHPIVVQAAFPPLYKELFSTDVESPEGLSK
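Compounds are pin-transferred onto Drosophila Schneider cells expressing a copper-inducible Gal4–ROR gamma transactivation domain fusion. After 1 hr, copper sulfate is added to 700 uM final; luciferase is read 20 hr later.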
Gal4-VP16 FLuc: inhibits Gal4-VP16 luciferase reporter, ROR gamma counter-screen; Drosophila S2 Gal4-VP16 UAS-luciferase, luminescence, 20 h; 3.5% of 310,000 active; Potency, µM (titrated, usually from 53.6 µM), without a hit: at the highest dose activity, negative = inhibition, actives largely listed as inhibitors;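 note: Gal4-VP16 expression switched on by copper sulfate through the metallothionein promoter; potency is the fitted concentration of half-maximal effect; % is set by controls: 0 for no effect and ±100 for the full control effect; nearly all actives have a fitted effect of over 50% in size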
Chronic BCR inh: blocks chronic active B-cell receptor signaling; ABC-DLBCL IkBa-CBG/CBR reporter, luminescence ratio, 4 h; Potency, µM (series often up to 46.1 µM), inactives show at the top dose activity change, negative = inhibition, actives largely listed as inhibitors; 0.05% of 340,000 active; active = well fitted inhibition curve with a large enough effect in the signal ratio, with a control signal flat, not every such curve was filed as active; inconclusive = small, poorly fitted or top-dose-only effect, or effect the other way, or a change in a side signal; the % refers to the signal ratio;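 note: potency is the fitted concentration of half-maximal effect; plate controls were basal doxycycline-induced cells for no effect and cells given 10 µM MG132 for full effect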
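Compounds up to 46 uM were incubated four hours with TMD8 cells whose green CBG68 luciferase is fused to IkappaBalpha; red CBR luminescence normalised the signal, and concentration-effect curves were fitted to fusion, red and ratio data.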
Giardia kill: Giardia lamblia killing | 0.15% of 340,000 active | Giardia lamblia trophozoite viability | AID 540267 | activity change, % at 7.66 µM, hits read low; in the data active = activity change below about -80%; inconclusive = between about -30% and that limit;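 note: parasites exposed to compound for two days anaerobically before the ATP read; % is set by controls: 0 for no effect and ±100 for the full control effect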
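Trophozoite viability was measured as ATP-dependent luminescence, read 15-30 min after reagent addition. Before that, parasites at 100 cells/well were exposed to compounds for 48 h, anaerobically, at 37 deg C.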
MCF10A rerep: induces DNA re-replication in MCF 10a normal breast cells | MCF 10A DNA re-replication, Hoechst nuclear intensity, 48 h | Potency, µM (doses to about 46.1 µM), inactives show top-dose activity, positive = re-replication, actives largely listed as activators | 2.9% of 350,000 active | AID 624296; note: potency is the fitted concentration of half-maximal effect; % of control where 0% means no effect; nearly all actives have a fitted effect of over 50% in size
Active calls of the source: *; ? = inconclusive; . = no result shown; [ ] = dose if it differs, or a comment. Unless noted, calls come from the whole dose curve; as a rule, active = well fitted curve in the direction sought with a large enough effect; inconclusive = small, poorly fitted or top-dose-only effect, or another doubt; inactive = no such curve, though single readings can be large; an effect the other way counts as inactive or inconclusive.

SMILES	SW480 rereplic	RORgamma inh	Gal4-VP16 FLuc	Chronic BCR inh	Giardia kill	MCF10A rerep
Cc1nc2cnc(N3CCNCC3)nc2n(-c2ccccc2)c1=O	.	-9%	8%	.	.	.
COc1cc(C=O)c(Br)cc1OCc1ccc(C)cc1	?	-36%	?	?	-5	9.2µM*
NNC(=O)CSc1nc(-c2ccccc2)cn1-c1ccccc1	-22%	5.6µM*	18%	12%	-23	10%
Cn1c(Cn2nnc(-c3ccccc3)n2)nnc1SCc1ccccc1Cl	-5%	6%	11µM*	?	5	0%
CC(=O)c1cn(CC(=O)Nc2c(C)cccc2C)c2ccccc12	1%	-18%	7.1µM*	2%	3	1%
CC(C)NC(=O)CCc1nc2cccnc2n1-c1ccccc1	1%	0%	-5%	4%	-4	0%
CCCCOC(=O)c1ccc(N)cc1	-6%	?	?	?	12	?
CN(CC(=O)Nc1sc2c(c1C#N)CCCCC2)Cc1nc2ccccc2c(=O)[nH]1	-6%	13µM*	-4%	0%	-2	?
Nc1cc(=O)nc(SCC(=O)N2CCN(c3ccccc3)CC2)n1-c1ccc(F)cc1	14%	15%	-4%	0%	6	10%
Cc1ccc(C(=O)NC(=C(Cl)Cl)S(=O)(=O)c2ccccc2)cc1	-4%	-10%	-11%	?	20	21µM*
CCOC(=O)c1sc(NC(=S)NC(=O)c2cccc(OC)c2)nc1C	-2%	8.9µM*	?	?	-19	0%
Cc1nc(NC(=O)c2ccco2)sc1-c1csc(Nc2ccc(Cl)cc2Cl)n1	?	?	-24%	-12%	9	16µM*
CC1=C(C(=O)Nc2cccc(Cl)c2)C2(CCCCCC2)OC1=O	.	.	.	-9%	.	.
CCC1CCCCN1CCCNC(=O)c1ccc2nc(N3CCC(C)CC3)sc2c1 (stereo not drawn)	18µM*	-34%	18%	?	4	20%
COc1ccc(OCC2c3cc(OC)c(OC)cc3CCN2C(=O)c2ccc(F)cc2)cc1 (stereo not drawn)	.	.	.	-9%	.	.
O=[N+]([O-])c1c(Nc2ccccc2O)ccc2nonc12	26%	18%	4%	-24%	-1	?
O=C(/C=C/c1ccc([N+](=O)[O-])cc1)c1cccnc1	?	?	22µM*	1%	-13	?
NC(=S)N/N=C/C=C/c1ccccc1	-2%	2µM*	?	?	-1	?
O=C(NC(=S)Nc1ccccc1O)c1ccc(-c2ccc(Cl)cc2)o1	14%	3.2µM*	7.9µM*	4%	13	16µM*
O=C(OCc1ccccc1C(F)(F)F)c1ccc(Br)c(S(=O)(=O)N2CCOCC2)c1	-15%	.	.	.	17	17%
CCOC(=O)OCC1OC(c2ccc(C(C)=O)cc2)C=CC1Oc1ccc(-c2ccccc2)cc1 (stereo not drawn)	.	21%[10 µM]	6%[10 µM]	.	.	.
C=CCS/C(N)=N\N=C\c1c(O)ccc2ccccc12	?	0.5µM*	3.2µM*	?	4	?
CNC(=S)NC1CC2CCC(C1)N2Cc1ccccc1 (stereo not drawn)	-8%	-14%	0%	-19%	22	-3%
COCCNC(=S)Nc1ccccn1	?	18µM*	?	3%	2	?
O=C1CCN(Cc2ccco2)C(=S)N1	-11%	.	.	.	16	-56%
OCCN(CCO)c1ccc2ccccc2c1	1%	-2%	0%	?	-1	0%

Source: PubChem
